The record followed here is PubChem BioAssay (NCI).

A short description of assay [1]: NCI Yeast Anticancer Drug Screen. Data for the rad50 strain (AID 155).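 Note: 0% = growth of vehicle-only cultures of the same strain.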 The settings on record: S. cerevisiae rad50 strain growth inhibition, stronger effect = higher value; at 50.0 µM unless noted. In a few lines:
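Growth of the mutant yeast was measured after compound exposure and referenced to vehicle-treated cultures.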

Assay [2] in a line: NCI Yeast Anticancer Drug Screen. Data for the mec2-1 strain (AID 157). The settings on record: S. cerevisiae mec2-1 strain, stronger effect = higher value; at 50.0 µM unless noted. In a few lines: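 Yeast mec2-1 mutant treated with compound. Readout: growth inhibition vs vehicle controls.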
Assay [3] is described as follows: NCI Yeast Anticancer Drug Screen. Data for the sgs1 mgt1 strain (AID 161).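 Note: 0% = growth of cultures given vehicle only.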 The settings on record: S. cerevisiae sgs1 mgt1 strain, stronger effect = higher value; at 50.0 µM unless noted. In a few lines:
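Inhibition of yeast growth, normalised to vehicle-treated controls, is reported for a strain bearing genetic alterations in DNA damage repair.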

Assay [4] in a line: NCI Yeast Anticancer Drug Screen. Data for the cln2 rad14 strain (AID 165).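 Note: 0% = growth equal to vehicle treated cultures.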 As to conditions: S. cerevisiae cln2 rad14 strain, stronger effect = higher value; at 50.0 µM unless noted. A digest of the protocol: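 cln2 rad14 yeast strain; compound exposure; growth inhibition read vs vehicle controls.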
The nature of assay [5]: NCI Yeast Anticancer Drug Screen. Data for the bub3 strain (AID 167). As to conditions: S. cerevisiae bub3 mutant strain, stronger effect = higher value; at 50.0 µM unless noted. In a few lines: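 Whole-cell yeast assay. The mutant strain was incubated with compounds, and growth inhibition was determined by comparison with vehicle-treated cells.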
Assay [6] in a line: NCI Yeast Anticancer Drug Screen. Data for the mlh1 rad18 strain (AID 175). As to conditions: S. cerevisiae mlh1 rad18 strain growth inhibition, stronger effect = higher value; at 50.0 µM unless noted. In a few lines: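 Yeast w/ defined DNA-repair lesions; compound exposure; growth vs vehicle controls → % inhibition.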

Values joined by “and” are separate entries in the source; they are usually repeats but may differ in a detail not shown here. Equal values may be shown once. The panel holds about 79,000 compounds, 15% with a hit somewhere; the sample as a whole holds those more often. A number with no mark means an inactive call. Active and inactive are the calls of the source. Cut-off read from the data, not from the text of the source: active = growth inhibition above about 70%; inactive = the rest.

On to `C[C@]12CCC(=O)C=C1CC[C@H]1[C@@H]3CC[C@](O)(C(=O)CO)[C@@]3(C)CC(=O)[C@@]12SC(N)=O`, for which the growth inhibition was -4.6% in assay [1]; 6.55% in assay [2]; 3.9% in assay [3]; 20.8% in assay [4]; 6.1% in assay [5]; -15.7% in assay [6].

Take `Cc1ccc2ccc3ccccc3c2c1`: the growth inhibition was 46% in assay [1]; 1.45% in assay [2]; 9.2% in assay [3]; 20.4% in assay [4]; 17.9% in assay [5]; 26.2% in assay [6].

As to `CC(=O)Oc1ccc2c(c1)CCC2`, the growth inhibition in assay [1] is 9.85%; in assay [2], 12.8%; in assay [3], 1.4%; in assay [4] it was 8.25%; in assay [5], 15.1%; in assay [6], 0.1%.

Take `CN1C(=O)C(c2c[nH]c3ccccc23)N(C)C(=O)C1c1c[nH]c2ccccc12` (stereo not given): the growth inhibition is -29.9% in assay [1]; -10.8% in assay [2]; -79.5% in assay [3]; -20.1% in assay [4]; -27.9% in assay [5]; -20% in assay [6].

Turning to `O=C1N(C2CCCCC2)C(/C=C/c2ccccc2)C1(c1ccccc1)c1ccccc1` (stereo not given), the growth inhibition in assay [1] was 22.4%; in assay [2], 0.25%; in assay [3], 3.65%; in assay [4] it was 19.6%; in assay [5] it was -6.05%; in assay [6] it was 4.7%.

Regarding `O=C(CSS(=O)(=O)O)Nc1ccccc1`, the growth inhibition is 17.6% in assay [1]; -0.65% in assay [2]; 7.5% in assay [3]; 14.6% in assay [4]; 9.65% in assay [5]; -8.05% in assay [6].

Regarding `COc1ccc2nc3cccc([N+](=O)[O-])c3c(NC(C)CN(C)C)c2c1` (stereo not given), the growth inhibition in assay [1] was 52%; in assay [2] it was 35.9%; in assay [3], 54.1%; in assay [4] it was 64.3%; in assay [5], 26.4%; in assay [6], 42.9%.

Consider `Cc1cccc(/C=N/NC(=S)NC(C)(C)C)n1`, for which the growth inhibition in assay [1] is -17.4%; in assay [2], -32.4%; in assay [3] it was -4.45%; in assay [4], 0.1%; in assay [5], 15.8%; in assay [6], -27.1%.

`O=C(OCC(OC(=O)c1ccccc1)C(OC(=O)c1ccccc1)C(OC(=O)c1ccccc1)c1cnn(-c2ccccc2)n1)c1ccccc1` (stereo not given): the growth inhibition in assay [1] is 0.55% and 30.4%; in assay [2] it was 3.85% and 38.2%; in assay [3] it was -6.45% and 58.4%; in assay [4], -13.4% and 47.3%; in assay [5] it was -0.85% and 42.1%; in assay [6], 12.9% and 34.9%.

Take `CC1(C)CC(=O)C=C(n2ccccc2=O)C1`: the growth inhibition was 2.7% in assay [1]; -5.3% in assay [2]; 0.15% in assay [3]; 7.5% in assay [4]; -19.8% in assay [5]; -1.8% in assay [6].

`Cc1ccc(-c2ccc(C)cc2C(=O)O)c(C(=O)O)c1`: the growth inhibition in assay [1] is -21.8%; in assay [2] it was 1%; in assay [3] it was 4%; in assay [4], -28.1%; in assay [5], -2.5%; in assay [6] it was -15.3%.

In the case of `CCCCCCCC(=O)C1C(=O)OC(C)(C)OC1=O`, the growth inhibition in assay [1] is 9.65%; in assay [2], -6.45%; in assay [3] it was -7.85%; in assay [4], 9.65%; in assay [5], -0.5%; in assay [6], -7.15%.

Regarding `BrC1(Br)C2CCCCCCC21` (stereo not given), the growth inhibition in assay [1] is -26.6%; in assay [2], 4.85%; in assay [3], 3.15%; in assay [4], -6.6%; in assay [5], -21.1%; in assay [6] it was -29.7%.

For the compound `CCN(CC)Cc1c(/C=C\c2cc(OC)c(OC)c(OC)c2)ccc(OC)c1O`, the growth inhibition in assay [1] is -7.05%; in assay [2], 4.4%; in assay [3], 14.1%; in assay [4], 9.55%; in assay [5] it was 15.3%; in assay [6] it was -64%.

With `CCCCC(C)(C)SCCC(=O)O`, the growth inhibition was 11.2% in assay [1]; -7.25% in assay [2]; 14.9% in assay [3]; 10.9% in assay [4]; 5.6% in assay [5]; -5.35% in assay [6].

`O=[N+]([O-])c1cccnc1S(=O)(=O)c1ccccc1`: the growth inhibition is 36.9% in assay [1]; 5.7% in assay [2]; 12.2% in assay [3]; 4.75% in assay [4]; 6.2% in assay [5]; -0.15% in assay [6].

As to `CCCCCCCCN1CCOCCOCCN(CCCCCCCC)c2nc(Cl)nc(n2)NCCOCCOCCNc2nc(Cl)nc1n2`, the growth inhibition in assay [1] was 7.8%; in assay [2] it was -16.1%; in assay [3] it was -21.8%; in assay [4], -9.7%; in assay [5], -5%; in assay [6] it was 7.7%.

`O=C(O)NC(=O)c1cc([N+](=O)[O-])ccc1COC1CCCCO1` (stereo not given): the growth inhibition is 5.95% in assay [1]; -0.85% in assay [2]; 2.55% in assay [3]; -11.7% in assay [4]; 14.9% in assay [5]; 0.75% in assay [6].

Turning to `CCO/C([O-])=N\[n+]1c(C)nc2cc3c(cc2c1C)OCO3`, the growth inhibition is 5.75% in assay [1]; 5.65% in assay [2]; 1.2% in assay [3]; 7.8% in assay [4]; 9% in assay [5]; 8.9% in assay [6].

Regarding `CN(C)CCC(=O)C(=Cc1ccc(Cl)c(Cl)c1)C(=O)CCN(C)C`, the growth inhibition was 93.2% (active) in assay [1]; 97.7% (active) in assay [2]; 95% (active) in assay [3]; 79.8% (active) in assay [4]; 97.8% (active) in assay [5]; 98% (active) in assay [6].
